Assay outcomes from PubChem.
The entries come from a sample that favours hits as a whole.
NS1 function inh: influenza NS1 inhibition. Potency, µM (doses to about 46.1 µM). 0.4% of 270,000 active. AID 2326; further: actives are rising curves; nearly all actives have a fitted effect of over 50% in size
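Growth recovery, yeast-based: influenza A NS1 expressed in S. cerevisiae causes slow growth, and suppressors are detected by OD600. The parent strain without NS1 is used as positive control.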
LmPK inh: LmPK (Leishmania mexicana) enzyme inhibition; Q27686; purified LmPK, Kinase-Glo ATP luminescence, 1 h; Potency, µM (series often up to 57.5 µM), hits mostly inhibitors; 0.37% of 290,000 active; AID 1721; active means well fitted curve in the direction sought with a large enough effect; inconclusive means small, poorly fitted or top-dose-only effect, or another doubt; inactive means no such curve, though single readings can be large; an effect the other way counts as inactive or inconclusive
Target sequence (Q27686 whole entry, looked up): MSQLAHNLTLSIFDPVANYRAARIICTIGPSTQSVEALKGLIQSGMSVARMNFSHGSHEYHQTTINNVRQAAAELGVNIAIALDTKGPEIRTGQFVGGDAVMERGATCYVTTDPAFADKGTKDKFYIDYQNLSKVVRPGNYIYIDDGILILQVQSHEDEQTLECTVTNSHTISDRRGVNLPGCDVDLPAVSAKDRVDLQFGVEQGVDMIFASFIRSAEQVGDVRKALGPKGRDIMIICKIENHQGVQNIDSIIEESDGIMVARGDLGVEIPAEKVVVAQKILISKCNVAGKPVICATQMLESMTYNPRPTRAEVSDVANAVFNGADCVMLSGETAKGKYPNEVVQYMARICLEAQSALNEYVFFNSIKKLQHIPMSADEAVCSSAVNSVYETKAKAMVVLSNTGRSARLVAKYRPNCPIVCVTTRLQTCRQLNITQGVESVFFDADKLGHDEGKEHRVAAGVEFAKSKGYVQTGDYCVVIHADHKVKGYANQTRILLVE
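In 50 mM imidazole pH 7.2 with 7 mM MgCl2, LmPK (0.1 nM) turned over PEP (0.5 mM) and ADP (0.1 mM) for 1 h at room temperature. Luciferase read-out of ATP.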
Shiga inhibitor: Shiga toxin inhibition. AID 2315. inhibition, % at 38.7 µM. Vero cells, Shiga toxin protein synthesis inhibition reporter. 9.2% of 290,000 active; in the data active means inhibition mostly above about 28%, no sharp cut-off; inactive means mostly below about 43%
SARS PLP yeast: inhibitors of SARS-CoV papain-like protease in yeast. AID 485353. 0.19% of 330,000 active. Potency, µM (titrated, usually from 32.9 µM), usual class: activators. S. cerevisiae expressing SARS-CoV PLpro, growth rescue; further: nearly all actives have a fitted effect of over 55% in size
Cycloheximide cs: counter-screen for Shiga toxin inhibitors: cycloheximide protein synthesis inhibition. 12% of 300,000 active. max response, %. cell reporter, cycloheximide protein synthesis inhibition counterscreen; in the data active means max response mostly above about 13%, no sharp cut-off; inactive means mostly below about 14%; further: read at 38.3 µM for the half of the compounds with a filed dose
Tb PYK inh: inhibitors of Trypanosoma brucei pyruvate kinase | Q57TT1 | TbPYK enzyme, Kinase-Glo Plus ATP luminescence, 45 min | Potency, µM (highest dose often 76.8 µM), usual class: inhibitors | 0.12% of 410,000 active | AID 624173; active means well fitted curve in the direction sought with a large enough effect; inconclusive means small, poorly fitted or top-dose-only effect, or another doubt; inactive means no such curve, though single readings can be large; an effect the other way counts as inactive or inconclusive; further: nearly all actives have a fitted effect of over 50% in size
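Enzyme and substrate buffer are dispensed first and compound is pin-transferred. ADP at 130 uM final then starts the reaction, which runs 45 min at room temperature. Detection reagent is added for 10 min before luminescence is imaged.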
Numbers stand for hits; i = inactive; ? = inconclusive; nt = not tested or not shown; ! = not active in a repeat; [ ] = another dose, or the depositor's remark. Unless noted, the call rests on the fitted dose curve.

SMILES	NS1 function inh	LmPK inh	Shiga inhibitor	SARS PLP yeast	Cycloheximide cs	Tb PYK inh
CN(C)/C=C/C(=O)c1ccc(Cl)c([N+](=O)[O-])c1	i	i	i	i	21	i
FC(F)(F)c1cnc2c(c1)Nc1ccccc1S2	i	i	i	i	13	i
CCOc1ccc2[nH]c3c(NCC(C)C)ncnc3c2c1	i	i	59	i	33	i
Clc1ccc(-c2noc(CN3CCN(c4ccccc4)CC3)n2)cc1	i	i	i	i	i	i
O=C(c1ccccc1)N1CCN(c2nc3ccc([N+](=O)[O-])cc3s2)CC1	i	i	i	i	i	i
CC(=O)c1ccc(N2CCN(C(=O)C3CCCN(S(=O)(=O)c4ccc(Br)s4)C3)CC2)cc1 (centres undefined)	nt	nt	nt	nt	nt	i
CN1CCN(C(=S)Nc2ccc(Cl)cc2Cl)CC1	i	i	i	i[6.58 µM]	16.2	i
CSc1nccc(N/N=C/c2ccccc2)n1	i	i	90	i	59	i
CC1CCCC(NC(=O)CSc2nncs2)C1C (centres undefined)	nt	nt	nt	i	nt	i
CCOCCCn1c(-c2ccc(Cl)cc2)n[nH]c1=S	i	?	i	i	i	8.91µM
CCOc1ccccc1NC(=O)c1ccc(F)c(S(=O)(=O)N2CCN(c3ccc(F)cc3)CC2)c1	nt	nt	nt	nt	nt	i
CC1=NN(c2ccccc2)C(=O)/C1=C\c1cn(C)c2ccccc12	nt	i	i	i	i	i
Nc1cccc(CP(=O)(c2ccccc2)c2ccccc2)c1	nt	nt	nt	i	nt	i
COc1ccc(-c2cc(CNc3nc4cc(-c5ccccc5C)sc4c(=O)n3C)on2)cc1	nt	nt	nt	nt	nt	i
O=C(Nc1ccccc1F)NC1CCCc2ccccc21 (centres undefined)	i	i	34	i	i	i
CCn1c(SCC(=O)N/N=C/c2ccc(OC)c(OC)c2)nc2ccccc21	i	i	i	i	i	i
CC(C)(C)OC(=O)N1CCC(N2CCN(Cc3ccccc3)C(=O)C2=O)CC1	nt	nt	nt	nt	nt	i
CNc1oc(/C=C/c2ccccc2)nc1C#N	i	i	121.8	i	78.4	i
O=C(NC(=S)Nc1ccccc1[N+](=O)[O-])c1ccccc1	i	i	96	i	45	i
CCCNC(=O)c1nnsc1Sc1ccc(Cl)cc1	nt	i	87	i	23	i
CCOC(=O)[C@@H](C)N(C(=O)OC(C)(C)C)S(=O)(=O)N(Cc1ccccc1)[C@H](C(=O)OC)C(C)C	nt	nt	nt	nt	nt	i
O=C(CNc1ccccc1C(=O)O)c1ccccc1	i	i	i	i	18	i
Cc1ccccc1N/N=C1\CCCNC1=O	i	i	i	i	i	i
COc1ccc2oc(C(=O)NC(C)(C)C)c(C)c2c1	nt	i	96	i	49	i
Cc1cc(C)nc(SCC(=O)c2ccc3c(c2)OCCO3)n1	i	i	i	i	26	i
SMILES	NS1 function inh	LmPK inh	Shiga inhibitor	SARS PLP yeast	Cycloheximide cs	Tb PYK inh
O=C(N/N=C\c1ccc(OC(=O)c2ccco2)cc1)c1ccc(Cl)cc1	i	i	i	i	i	i
O=C(N/N=C/c1ccoc1)c1ccc([N+](=O)[O-])cc1	i	i	i	i	i	i
Cc1ccc(C2(C)NC(=O)N(CC(=O)NCc3ccccc3Cl)C2=O)cc1 (centres undefined)	i	i	i	i	12	i
O=C(c1ccc(-c2ccccc2)cc1)N1CCN(c2nc3ccccc3o2)CC1	i	i	i	i	15	i
CC(=O)Nc1nc(-c2cccc3ccccc23)cs1	i	i	i	i	15	i
S=c1[nH]ncn1/N=C/c1cccc(Oc2ccccc2)c1	i	10µM	i	i	i	?
CC(C)(C)c1ccc(/C=C/C(=O)N2CCN(c3ncccn3)CC2)cc1	i	i	i	i	i	i
O=C(CN(Cc1ccccc1)C(=O)CCC(=O)Nc1nccs1)NCc1ccccc1	i	i	i	i	i	i
O=C(CCCOc1ccccc1)N1CCCCC1	i	i	i	i	54.8	i
Cc1cc2c(s1)c1c(C)nn(Cc3ccc(F)cc3)c(=O)c1n2C	nt	nt	nt	i	nt	nt
O=C1C(=O)c2ccccc2C(O)=C1c1cccc([N+](=O)[O-])c1	i	i	i	i	23	i
CCc1nn(CC(=O)NC2CC2)c(=O)c2cc3ccccc3n12	nt	nt	nt	nt	nt	i
O=C(CSc1nnc2ccccn12)Nc1nsc(-c2ccccc2)n1	i	i	i	i	19	i
CCN(CC)CCNC(=O)Cn1ncc2c3ccccc3n(Cc3ccc(Cl)cc3)c2c1=O	nt	nt	nt	nt	nt	i
CN1C(=O)NC(c2cccc(O)c2)C(C(=O)c2cccs2)C1(O)C(F)(F)F (centres undefined)	i	i	84.8	i	57.2	i
COc1ccc(NC(=O)c2ncn(-c3ccccc3)n2)cc1Cl	nt	nt	nt	nt	nt	i
COc1ccc(Nc2ccc(Cl)nn2)cc1	i	i	i	i	15	i
NS(=O)(=O)c1ccc2nc(NC(=O)Nc3ccccc3F)sc2c1	i	i	105	i	50	i
CCn1c2ccccc2c2cc(NC(=O)N3CCOCC3)ccc21	i	i	85	i	32	i
CCN(CC)CCN(C(=O)c1ccc2c(c1)CCCC2)c1nc2cc(OC)c(OC)cc2s1	i	i	i	i	i	i
CC(=O)c1ccc(N2CCN(C(=O)c3cc(-c4ccncc4)nc4ccc(Cl)cc34)CC2)cc1	i	i	i	?	14	i
Cc1ccc(CCSc2ccc(C(C)C)cc2)cn1	i	i	30	i	9.2	i
CCN1CCN(C(=O)c2cn(CCOC)c(=O)c3c2c2ccccc2n3C)CC1	i	i	i	i	i	i
C=CCn1c(COc2ccc(F)cc2)nnc1SC(C)C(=O)NCC1CCCO1 (centres undefined)	nt	nt	nt	i	nt	i
N#Cc1sc(NCc2ccccc2)nc1Cl	nt	i	i	i	i	i
SMILES	NS1 function inh	LmPK inh	Shiga inhibitor	SARS PLP yeast	Cycloheximide cs	Tb PYK inh
COC(=O)CC1Oc2ccc(F)cc2-n2cc(-c3ccc(C)cc3)nc21 (centres undefined)	nt	nt	nt	nt	nt	i
CCC(C(=O)OC)n1cnc2c(nnn2-c2cccc(OC)c2)c1=O (centres undefined)	i	i	i	i	16.3	i
O=C(COc1ccc(Cl)cc1)NCCSCc1ccccc1Cl	i	i	i	i	i	i
COc1ccc(N(C)C(=O)c2cc3c(s2)-c2ccccc2OC3)cc1	nt	nt	nt	nt	nt	i
Cc1ccc(NC(=O)C2OCCc3ccccc32)cc1C (centres undefined)	i	i	100	i	37	i
Cc1ccc(-c2noc(CCC(=O)N3CCN(c4cc(C)ccc4C)CC3)n2)cc1	nt	nt	nt	i	nt	i
CCCc1c(C)c2cccc(C)c2[nH]c1=O	i	i	i	i	i	i
Cc1ccc(NC(=O)Cn2nnc3ccccc3c2=O)cc1	nt	i	i	i	32	i
CCC(O)c1cnc(OCc2ccccc2)nc1OCc1ccccc1 (centres undefined)	nt	nt	nt	nt	nt	i
Cc1ccc2c(c1)nc(NCCCO)n2C	i	i	i	i	i	i
